According to PubChem BioAssay:
Values joined by “and” are separate entries in the source; they are usually repeats but may differ in a detail not shown here. Identical values can stand only once. Results filed as inconclusive are left out. Active and inactive are the calls of the source. Cut-off read from the data, not from the text of the source, unless noted: active = inhibition above about 80%; inactive = the rest.

Experiments:
[1] = enhancers of SMN2 over SMN1 splicing, cell-based, SMN2/SMN1 luciferase reporters (AID 1598; call rule not given here); conditions: SMN2 vs SMN1 luciferase splicing reporter cells, at 10 µM; SMN1 luciferase ratio: measured here: SMN1 luciferase reporter average; SMN2 luciferase ratio: measured here: SMN2 luciferase reporter average, stronger effect = higher value; SMN2/SMN1 luciferase ratio: stronger effect = higher value
[2] = inhibitors of Cryptococcus chitosan production, flow cytometry, Cibacron Brilliant Red staining (AID 1347148; call rule not given here;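 note: compound exposure lasted three days at 37 degrees C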); conditions: Cryptococcus neoformans chitosan, stronger effect = lower value; at 99.1 µM unless noted
[3] = protection against mutant huntingtin cytotoxicity, PC12 cells, LDH release (AID 1610); conditions: PC12 mutant huntingtin toxicity, final LDH at 4 uM, stronger effect = lower value
[4] = protection of motor neurons from glutamate death, cell-based, TUNEL DNA degradation staining, MNGlu (AID 1594; call rule not given here); conditions: glutamate-induced death, at 1 µM, stronger effect = higher value
[5] = HDN33 neuroblastoma growth inhibition, cell-based, chromothripsis tumors, cisplatin or BGB combos (AID 1671450); conditions: HDN33 neuroblastoma cells, stronger effect = higher value;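 note: cells exposed to compound for four days; 0% = vehicle DMSO and 100% = cell killing by high DMSO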
[6] = LFS_MB_1R medulloblastoma cell growth inhibition, synergistic combos for chromothripsis tumors, cisplatin or BGB combos (AID 1671452); conditions: LFS_MB_1R medulloblastoma cells, stronger effect = higher value;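 note: cells exposed for 96 hours before readout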
[7] = HTB85 osteosarcoma cell growth inhibition, synergistic combos for chromothripsis tumors, BGB or cisplatin IC20 combos (AID 1671453); conditions: HTB85 osteosarcoma cells, drug combinations, stronger effect = higher value;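 note: cells exposed for 96 hours before readout; 0% = vehicle DMSO and 100% = high DMSO killing control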
[8] = CRL2098 osteosarcoma cell growth inhibition, synergistic combos for chromothripsis tumors, BGB or cisplatin IC20 combos (AID 1671454); conditions: CRL2098 osteosarcoma cells, drug combinations, stronger effect = higher value;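 note: cells exposed for 96 h before readout; 0% = vehicle DMSO and 100% = killing by high DMSO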
[9] = HD-MB03 medulloblastoma cell growth inhibition, synergistic combos for chromothripsis tumors, BGB or cisplatin IC20 combos (AID 1671455; in the data active = inhibition above about 83%;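 note: 0% = vehicle DMSO and 100% = high DMSO as cytotoxic control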); conditions: HD-MB03 medulloblastoma cells, stronger effect = higher value
[10] = UWB1.289 ovarian carcinoma cell growth inhibition, synergistic combos for chromothripsis tumors, BGB or cisplatin combos (AID 1671456); conditions: UWB1.289 ovarian carcinoma cells, stronger effect = higher value;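 note: cells exposed to compound for four days; 0% = vehicle DMSO and 100% = killing by high DMSO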
[11] = LFS_MB_2R medulloblastoma cell growth inhibition, synergistic combos for chromothripsis tumors, cisplatin combos (AID 1671457); conditions: LFS_MB_2R medulloblastoma cells, stronger effect = higher value;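 note: cells exposed to compound for four days before readout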
[12] = MDA-MB-436 breast carcinoma cell growth inhibition, synergistic combos for chromothripsis tumors, BGB or cisplatin combos (AID 1671458; call rule not given here;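 note: cells exposed for 96 hours; 0% = vehicle DMSO and 100% = killing by high DMSO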); conditions: MDA-MB-436 breast carcinoma growth inhibition, drug combinations, stronger effect = higher value
[13] = UWB1.289_BRCA1 ovarian cancer growth, cell-based, BGB or cisplatin combinations (AID 1671459); conditions: UWB1.289 BRCA1 ovarian carcinoma, drug combinations, stronger effect = higher value
[14] = human astrocyte viability loss, single and combined drugs, cytotoxicity control for chromothriptic childhood tumor combination screen, cell-based, BGB or cisplatin IC20 combos (AID 1671460); conditions: Human astrocytes, drug combinations, stronger effect = higher value;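 note: cells exposed to compounds for 96 hours before viability readout; 0% = vehicle and 100% = killing control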
[15] = growth inhibition of BT084 medulloblastoma cells, cell-based, ICGC_MB145, cisplatin and BGB IC40 combos (AID 1671461); conditions: drug combinations, stronger effect = higher value;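 note: cells exposed to drugs for 96 hours; 0% = vehicle DMSO and 100% = high DMSO full killing control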
[16] = growth inhibition of RCMB18 medulloblastoma cells, cell-based, cisplatin and BGB IC40 combos (AID 1671462); conditions: stronger effect = higher value;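 note: cells exposed to compound for four days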
[17] = growth inhibition of CRL1545 osteosarcoma cells, cell-based, cisplatin and BGB IC20 combos (AID 1671464); conditions: stronger effect = higher value;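 note: cells exposed to compound for 96 hours before readout; 0% = vehicle DMSO and 100% = high DMSO killing control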
[18] = measured here: with BGB IC20 combination, at 0.5 µM
[19] = measured here: with cisplatin IC20 combination, at 0.5 µM
[20] = measured here: combination with cisplatin, at 0.5 µM
[21] = measured here: combination with cisplatin, at 5 µM

Structure (SMILES): CO[C@@]1(NC(=O)Cc2cccs2)C(=O)N2C(C(=O)O)=C(COC(N)=O)CS[C@@H]21
- SMN1 luciferase ratio [1]: 1.2
- SMN2/SMN1 luciferase ratio [1]: 1.24 (active)
- SMN2 luciferase ratio [1]: 1.48

Structure (SMILES): CC(N=C(NC#N)Nc1ccncc1)C(C)(C)C (stereo not drawn)
- fold fluorescence [2]: 3.41 [at 203.8 µM] (inactive)

Structure (SMILES): OCCN1CCN(CCCN2c3ccccc3Sc3ccc(Cl)cc32)CC1
- normalised LDH release [3]: 0.608

Structure (SMILES): O=C(CCCN1CC=C(n2c(=O)[nH]c3ccccc32)CC1)c1ccc(F)cc1
- protection [4]: 35% (active)

Structure (SMILES): CCN(CC)CCNC(=O)c1ccc(N)cc1
- fold fluorescence [2]: 4.18 [at 212.5 µM] (inactive)

Structure (SMILES): CCCCNC(=O)NS(=O)(=O)c1ccc(C)cc1
- fold fluorescence [2]: 3.24 [at 184.9 µM] (inactive)

Structure (SMILES): Cc1ccc(S(=O)(=O)NC(=O)NN2CCCCCC2)cc1
- fold fluorescence [2]: 4.87 [at 160.6 µM] (inactive)

Structure (SMILES): Cn1c(=O)c2[nH]cnc2n(C)c1=O
- inhibition ([5]; BGB combo, at 5 µM): -6.91% and -17% and -18.3%
- inhibition ([5]; at 0.5 µM): 1.38% (inactive) and 2.18% (inactive) and -18.5% (inactive)
- inhibition ([5]; cisplatin combo, at 5 µM): 14.2% and 15.4% and -46.9%
- inhibition [5, 18]: 4.11% and 8.06% and -21.1%
- inhibition [5, 19]: 9.64% and 13.8% and 3.17%
- inhibition ([5]; single agent, at 5 µM): -10.4% and -21.4% and -26.1%
- inhibition ([6]; at 0.5 µM): -21.9% (inactive) and -0.42% (inactive) and -31.4% (inactive)
- inhibition ([6]; measured here: combination with BGB IC40, at 0.05 µM): -26.4% and 1.86% and -7.92%
- inhibition [6, 20]: -14.9% and -0.619% and -31.4%
- inhibition [6, 21]: 8.09% and -20.9% and -28.9%
- inhibition ([7]; at 0.5 µM): 4.06% (inactive) and -19.4% (inactive) and 3.27% (inactive)
- inhibition ([7]; measured here: with BGB IC20, at 0.5 µM): -3.78% and -35% and -47%
- inhibition ([7]; measured here: with BGB IC20, at 5 µM): -9.64% and -9.51% and -34.2%
- inhibition ([7]; measured here: with cisplatin IC20, at 0.5 µM): -5.37% and -29.8% and 44.7%
- inhibition ([7]; measured here: with cisplatin IC20, at 5 µM): -42.2% and 14.2% and 0.95%
- inhibition ([7]; single agent, at 5 µM): 4.95% and 14.1% and 12.1%
- inhibition ([8]; at 0.5 µM): -26.5% (inactive) and -30.1% (inactive) and -56.1% (inactive)
- inhibition ([8]; measured here: combination with BGB at IC20, at 0.5 µM): -30.2% and -27.7% and -48.2%
- inhibition ([8]; measured here: combination with cisplatin at IC20, at 0.5 µM): -14.9% and -28.7% and -88%
- inhibition ([9]; at 0.5 µM): -13.1% (inactive) and -5.07% (inactive) and -0.46% (inactive)
- inhibition ([9]; measured here: combo with BGB at IC20, at 0.5 µM): -12% and -8.62% and 8.13%
- inhibition ([9]; measured here: combo with cisplatin at IC20, at 0.5 µM): -20.1% and -3.43% and -7.86%
- inhibition ([10]; at 0.5 µM): 4.45% (inactive) and -2.98% (inactive) and 2.06% (inactive)
- inhibition ([10]; measured here: inhibition with BGB combination, at 0.05 µM): -14.7% and -27.6% and -12%
- inhibition ([10]; measured here: inhibition with cisplatin combination, at 0.05 µM): -7.61% and -9.15% and -16.4%
- inhibition ([11]; at 0.5 µM): -18.7% (inactive) and -17.5% (inactive) and -20.5% (inactive)
- inhibition [11, 20]: -25.2% and -14.1% and -19.4%
- inhibition [11, 21]: -67.2% and -2.43% and -20.9%
- inhibition ([12]; at 0.5 µM): -17.5% (inactive) and -19.5% (inactive) and -13.6% (inactive)
- inhibition ([12]; measured here: BGB combination, at 0.5 µM): -12% and -14.3% and -17.1%
- inhibition ([12]; measured here: BGB combination, at 5 µM): -13.2% and -18.8% and -9.87%
- inhibition ([12]; measured here: cisplatin combination, at 0.5 µM): -40.2% and -33.9% and -18.2%
- inhibition ([12]; measured here: cisplatin combination, at 5 µM): -36.3% and -17.6% and -0.817%
- inhibition ([13]; BGB combination, concentration series, at 5 µM): -19.8% and 16.6% and -0.184%
- inhibition ([13]; at 0.5 µM): -1.02% (inactive) and -1.86% (inactive) and -8.23% (inactive)
- inhibition ([13]; cisplatin combination, concentration series, at 5 µM): 10.1% and 4.75% and 18.9%
- inhibition ([14]; at 0.5 µM): 0.61% (inactive) and -3.23% (inactive) and 6.04% (inactive)
- inhibition ([14]; measured here: combo with BGB IC20, at 0.5 µM): -5.91% and -4.46% and 10.7%
- inhibition ([14]; measured here: combo with cisplatin IC20, at 0.5 µM): -10.6% and -12% and 4.82%
- inhibition ([15]; at 0.5 µM): -52.1% (inactive) and -29.3% (inactive) and -9.65% (inactive)
- inhibition ([15]; cisplatin combination, at 0.5 µM): -24.1% and -32.5% and -4.44%
- inhibition ([15]; cisplatin combination, at 5 µM): -14.9% and -47.9% and -47.4%
- inhibition ([15]; measured here: BGB IC40 combination 0.05 uM, at 0.05 µM): -3.16% and -19.9% and 10.3%
- inhibition ([15]; single agent, at 5 µM): -10.6% and -25.6% and -15.2%
- inhibition ([16]; at 0.5 µM): -12.3% (inactive) and -7.91% (inactive) and -23.8% (inactive)
- inhibition ([16]; cisplatin combo, at 5 µM): -18.4% and 16.4% and 3.76%
- inhibition ([16]; measured here: BGB IC40 combination, at 0.05 µM): -15.1% and -0.46% and -14.9%
- inhibition [16, 20]: 5.37% and -0.222% and -34.5%
- inhibition ([16]; single agent, at 5 µM): -20% and -29.1% and -26.4%
- inhibition ([17]; at 0.5 µM): 2.86% (inactive) and -13.9% (inactive) and -23% (inactive)
- inhibition [17, 18]: 6.54% and -1.14% and 25.3%
- inhibition [17, 19]: -1.22% and -20.4% and -47.1%
- inhibition ([17]; single agent, at 0.05 µM): 6.84% and 45.8% and 6.98%
- inhibition ([17]; single agent, at 5 µM): 18.7% and 15.6% and -12.3%
